Out of some 350,000 compounds screened, about 700 (0.2%) were called active. The calls are words filed in the database; no cut-off is given here. This excerpt belongs to a sample that is enriched for actives.

Chain of RecQ-like DNA helicase BLM (Homo sapiens) (P54132 whole entry): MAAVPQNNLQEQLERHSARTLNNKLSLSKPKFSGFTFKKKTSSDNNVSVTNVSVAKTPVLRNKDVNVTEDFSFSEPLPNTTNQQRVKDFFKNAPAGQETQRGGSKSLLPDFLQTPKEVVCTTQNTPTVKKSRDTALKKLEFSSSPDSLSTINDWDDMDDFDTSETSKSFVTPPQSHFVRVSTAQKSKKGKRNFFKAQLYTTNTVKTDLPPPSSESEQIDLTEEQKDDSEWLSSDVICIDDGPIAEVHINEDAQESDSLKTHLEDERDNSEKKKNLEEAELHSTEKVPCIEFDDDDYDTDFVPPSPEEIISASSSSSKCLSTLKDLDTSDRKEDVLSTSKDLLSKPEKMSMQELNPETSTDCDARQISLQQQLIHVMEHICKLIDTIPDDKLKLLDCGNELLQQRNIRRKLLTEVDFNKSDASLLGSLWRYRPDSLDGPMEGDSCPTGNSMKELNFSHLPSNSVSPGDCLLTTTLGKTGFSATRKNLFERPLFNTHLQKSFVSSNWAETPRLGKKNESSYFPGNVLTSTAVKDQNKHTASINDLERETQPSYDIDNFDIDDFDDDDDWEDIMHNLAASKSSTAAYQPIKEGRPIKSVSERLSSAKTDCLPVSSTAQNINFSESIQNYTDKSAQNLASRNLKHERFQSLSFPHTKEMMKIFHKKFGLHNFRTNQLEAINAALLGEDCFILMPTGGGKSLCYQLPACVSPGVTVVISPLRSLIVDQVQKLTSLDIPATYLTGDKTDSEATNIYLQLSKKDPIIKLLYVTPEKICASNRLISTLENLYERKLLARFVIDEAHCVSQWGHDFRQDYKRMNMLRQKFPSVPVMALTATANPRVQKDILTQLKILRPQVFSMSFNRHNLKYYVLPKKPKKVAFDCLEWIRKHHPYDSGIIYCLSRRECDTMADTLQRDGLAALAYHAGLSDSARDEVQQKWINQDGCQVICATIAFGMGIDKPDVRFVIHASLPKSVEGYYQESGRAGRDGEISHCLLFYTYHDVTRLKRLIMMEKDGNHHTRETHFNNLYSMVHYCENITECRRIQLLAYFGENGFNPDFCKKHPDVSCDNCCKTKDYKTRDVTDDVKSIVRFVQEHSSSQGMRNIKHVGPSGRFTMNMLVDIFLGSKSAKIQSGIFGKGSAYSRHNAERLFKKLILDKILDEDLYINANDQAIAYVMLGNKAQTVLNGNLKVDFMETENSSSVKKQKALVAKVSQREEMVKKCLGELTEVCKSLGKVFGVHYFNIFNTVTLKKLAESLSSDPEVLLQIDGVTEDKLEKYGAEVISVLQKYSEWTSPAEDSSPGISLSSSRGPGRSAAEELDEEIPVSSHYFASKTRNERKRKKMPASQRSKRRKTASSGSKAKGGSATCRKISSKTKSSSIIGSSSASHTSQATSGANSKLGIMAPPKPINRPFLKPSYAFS

The experiment concerns the target RecQ-like DNA helicase BLM (Homo sapiens) (UniProt P54132). Briefly: qHTS Assay for Inhibitors of Bloom's syndrome helicase (BLM). Format: functional.
As for `Nc1nc(N)c2nc(CNc3ccc(C(=O)N[C@@H](CCC(=O)O)C(=O)O)cc3)cnc2n1`, the Potency was 20 µM (active).

The values are drawn from ChEMBL document CHEMBL1201862, “PubChem BioAssay data set” (2004).
